# Measurements taken from PubChem BioAssay (NCATS).
# Records with an inconclusive call do not appear. Where a call stands in place of a potency, no number is given. Calls of active or inactive are those of the source. Calls follow the shape of the dose curve; as a rule, active = well fitted inhibition curve with a large enough effect; inconclusive = small, poorly fitted or top-dose-only effect; inactive = flat fitted curve, though single readings scatter.
# Molecular target: Calcium and integrin-binding protein 1 (Homo sapiens) (UniProt Q99828)
# Test: Primary qHTS for Identification of Calcium Integrin Binding Protein 1 (CIB1) Competitor (AID 1508620);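 also: GST tagged CIB1 binding a fluorescein labelled alphaIIb integrin peptide tracer; top concentration of the series differs between compounds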
# Conditions: CIB1-GST / FITC-alphaIIb peptide fluorescence polarization; series mostly up to 114 µM
# Procedure, shortened: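 CIB1-GST (1 uM final) and compound incubated 15 min at room temperature before adding FITC-alphaIIb peptide tracer (100 nM final). Competition for binding read by fluorescence polarization (ex 480, em 540) after another 15 min at room temperature.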
# Calcium and integrin-binding protein 1 (Homo sapiens), sequence (Q99828 whole entry, looked up): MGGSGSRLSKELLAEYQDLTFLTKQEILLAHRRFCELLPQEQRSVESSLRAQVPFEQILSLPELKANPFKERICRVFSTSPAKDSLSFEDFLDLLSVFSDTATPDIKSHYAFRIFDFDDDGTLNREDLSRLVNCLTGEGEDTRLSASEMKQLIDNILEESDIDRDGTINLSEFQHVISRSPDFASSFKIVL
SMILES,Potency,"activity change, negative = inhibition"
N[C@@]1(C(=O)O)CC[C@H]2[C@H](C(=O)O)[C@H]21,inactive,–
CC(C)CCC(=O)CC1c2ccccc2C(=O)N1c1ccc2ccc(Cl)nc2n1 (stereo not given),inactive,–
C=C1CCCC2(C)CC3(OC)OC(=O)C(C)=C3CC12 (stereo not given),inactive,–
CC(=O)OC1C(OC(=O)c2ccccc2)C2C(C)(C)CC(=O)CC2(C)C23CCC(C)(C2)C(O)CC13 (stereo not given),inactive,–
CC(C)CCC1(O)C(=O)C(C)(C)C(O[C@@H]2O[C@H](CO)[C@@H](O)[C@H](O)[C@H]2O)C(C)(C)C1O (stereo not given in full),inactive,–
C[C@H](NC(=O)CCc1nc2ccccc2c(=O)[nH]1)c1ccccc1,inactive,–
CC1=CCC(C(C)(C)O[C@@H]2O[C@H](CO[C@@H]3O[C@@H](C)[C@H](O)[C@@H](O)[C@H]3O)[C@@H](O)[C@H](O)[C@H]2O)CC1 (stereo not given in full),inactive,–
COc1ccc(CC2NCCc3c2[nH]c2ccc(C)cc32)cc1OC (stereo not given),inactive,–
CC[C@]1(O)CC2CN(CCc3c([nH]c4ccccc34)[C@@](C(=O)OC)(c3cc4c(cc3OC)N(C=O)[C@H]3[C@@](O)(C(=O)OC)[C@H](OC(C)=O)[C@]5(CC)C=CCN6CC[C@]43[C@@H]65)C2)C1 (stereo not given in full),inactive,–
COc1cc(Br)c(S(=O)(=O)Nc2ccc(C(F)(F)F)c(O[C@@H]3CCN(C)C3)c2)cc1OC,inactive,–
C/C(=C\CCC(C)CCO)C(=O)O[C@@H]1[C@@H](O)[C@H](OC2OC=C(C(=O)O)C3CCC(C)(O)C23)O[C@H](CO)[C@H]1O (stereo not given in full),inactive,–
COc1ccc(CN2C(=O)C(=O)c3cc(S(=O)(=O)N4CCC[C@H]4COc4cccnc4)ccc32)cc1,inactive,–
C[C@@H]1O[C@@H](O[C@@H]2[C@@H](O)[C@H](O[C@H]3[C@H](O[C@H]4CC[C@@]5(C)C(CC[C@]6(C)C5CC=C5[C@@H]7CC(C)(C)CC[C@]7(C(=O)O[C@@H]7O[C@H](CO)[C@@H](O)[C@H](O)[C@H]7O[C@@H]7O[C@@H](C)[C@H](O[C@@H]8O[C@@H](C)[C@H](O)[C@@H](O)[C@H]8O)[C@@H](O)[C@H]7O)CC[C@]56C)[C@@]4(C)CO)O[C@H](C(=O)O)[C@@H](O)[C@@H]3O)O[C@H](CO)[C@H]2O)[C@H](O)[C@H](O)[C@H]1O (stereo not given in full),–,4.5% [at 12.4 µM] (inactive)
CCCN1CCC(c2cccc(S(C)(=O)=O)c2)CC1,inactive,–
CC/C=C/CC1=C(CCCCC(CCC(=O)O)OC(C)=O)CCC1=O (stereo not given),inactive,–
